Source: PubChem
Only some compounds are listed: those with a hit (about 14% of all), similar ones and a draw of the others.
USP17 inh – inhibitors of human USP17 deubiquitinase; purified USP17, Ub-rhodamine cleavage fluorescence, 3 h; inhibition, % at 50 µM; 6.5% of 47,000 active; AID 1645855, 2021
USP10 inh – inhibitors of human USP10 deubiquitinase; purified USP10, Ub-rhodamine fluorescence, 60 min; inhibition, % at 20 µM; 1.1% of 47,000 active; AID 1645856, 2021
USP8 block – inhibitors of human USP8 deubiquitinase. inhibition, % at 20 µM. purified USP8, Ub-rhodamine cleavage fluorescence, 30 min. 4.2% of 47,000 active. AID 1645853, 2021. Ubiquitin carboxyl-terminal hydrolase 8 (Homo sapiens), P40818
USP30 inh – inhibitors of human USP30 deubiquitinase. inhibition, % at 25 µM. Ubiquitin carboxyl-terminal hydrolase 30 (Homo sapiens), Q70CQ3. purified USP30, Ub-rhodamine cleavage fluorescence. 5.3% of 47,000 active. AID 1645860, 2021
USP28 block – inhibitors of human USP28 deubiquitinase; inhibition, % at 25 µM; AID 1645857, 2021; 3% of 47,000 active; Ubiquitin carboxyl-terminal hydrolase 28 (Homo sapiens), Q96RU2; purified USP28, Ub-rhodamine cleavage fluorescence, 30 min
Hits are given with their value; – = inactive; · = no result given. Rule as the data show it: active = inhibition above about 30%; inactive = the rest.

SMILES	USP17 inh	USP10 inh	USP8 block	USP30 inh	USP28 block
O=C(CCCc1c[nH]c2ccccc12)N1CCN(C(=O)c2ccccn2)CC1	–	–	–	–	–
O=C(COc1cccc2c1CCN(Cc1cccnc1)C2=O)Nc1ccc2c(c1)OCCO2	59	–	–	–	90
COc1cc2c(cc1OC)[C@H](C)N(CC1C(=O)O[C@@H]3C[C@@]4(C)CCC[C@H](C)C4=C[C@H]13)CC2 (some centres undefined)	–	–	45	–	–
Cc1ccc(NC(=O)c2cc(-c3cccnc3)n(-c3ccccc3)n2)nc1	31.8	–	–	51.0	–
O=C(Cn1cnc(-c2noc(-c3ccncc3)n2)c1)N1CCN(c2ccccc2F)CC1	–	–	–	52	–
COc1ccc(S(=O)(=O)N(CC(=O)NCc2ccco2)c2ccc(C)cc2)cc1	–	–	30	–	–
COc1ccc(CCNS(=O)(=O)c2ccc(F)c(C(=O)Nc3ccc(Cl)cc3C(F)(F)F)c2)cc1OC	71	–	–	61	–
COCCn1ccc2nc(C)c(C(=O)Nc3ccc4c(c3)OCCO4)cc2c1=O	51	–	–	36	–
CCCCN1CC(C(=O)Nc2ccc(C(=O)Nc3ccc(C(N)=O)cc3)cc2)CC1=O (centres undefined)	–	41	–	–	–
Cc1n[nH]c(C)c1CC(=O)N1CCOC(c2cccc(N(C)C)n2)C1 (centres undefined)	–	–	–	–	–
Cc1ccc(NC(=O)CC(NCCc2ccccc2)C(=O)O)cc1 (centres undefined)	–	–	–	–	–
Cc1occ2c1C(=O)c1c(O)ccc(O)c1C2	95	89	84	57	89
O=C(NCCCc1nc2ccccc2n1Cc1c(F)cccc1Cl)c1ccco1	34	–	–	–	–
CCn1c(=O)c2ccccc2n(Cc2nc(-c3ccccc3OC)no2)c1=O	56	–	–	–	–
O=C(CCc1ccccc1)Nc1nnc(C2CC(=O)N(c3ccc(F)cc3)C2)o1 (centres undefined)	–	–	–	–	–
CN(C)S(=O)(=O)c1ccc(N(C(=O)c2cnccn2)C(C(=O)NC2CCCCC2)c2ccccc2)cc1 (centres undefined)	–	–	–	–	–
COc1ccc(C(=O)CSc2nnc3n(Cc4ccc(C)cc4)c(=O)c4ccccc4n23)cc1OC	–	–	–	45	–
CCc1ccc(-c2cn3ccn(-c4ccccc4OC)c(=O)c3n2)cc1	–	–	–	–	–
O=C(CNCC(c1ccc(F)cc1)N1CCOCC1)NCc1ccccc1Cl (centres undefined)	–	–	–	–	–
O=S1(=O)CCN(CC2CCCO2)c2c(Oc3ccccc3)nc(F)c(Cl)c21 (centres undefined)	60	–	92	–	–
CC(=O)Nc1cccc(-c2csc(C(O)c3ccccc3)n2)c1 (centres undefined)	–	–	–	·	·
CNc1nc(C2CCCCN2S(=O)(=O)c2ccccc2)nc2c1CCN(C(C)=O)C2 (centres undefined)	–	–	–	–	–
Cc1cc(C)cc(NC(=O)COC(=O)C(Cc2ccccc2)NS(=O)(=O)c2ccccc2F)c1 (centres undefined)	–	–	–	–	–
O=C(NCc1ccc(-c2nc3cnccc3o2)cc1)c1ccccc1F	68	–	–	–	–
Cc1cc(C)n2nc(CN(Cc3ccccc3)C(=O)c3ccc([N+](=O)[O-])cc3)nc2n1	–	–	–	–	–
SMILES	USP17 inh	USP10 inh	USP8 block	USP30 inh	USP28 block
Cc1c2n(c3ccccc13)CCC2=O	–	–	–	–	–
CC1=C(C(=O)OCc2ccc(C)cc2)C(c2cccc(Cl)c2)CC(=O)N1 (centres undefined)	–	–	–	–	–
COc1ccc(NCc2cc(=O)n3[nH]c(NCc4ccc(C(C)C)cc4)nc3n2)cc1	56	–	–	–	–
CC1=C(C(=O)c2ccc(Cl)cc2)C(c2ccc(C(C)C)cc2)NC(=O)N1 (centres undefined)	32	–	73	–	–
COC(=O)c1ccccc1NC(=O)c1ccc(S(=O)(=O)N2CCCC2)cc1	–	–	–	43	–
CC1CCN(C(=O)Nc2ccc3ccccc3c2)Cc2nc3ccccc3n21 (centres undefined)	–	–	–	33	–
O=C(Nc1cnc(-c2cccc(Cl)c2)nc1)C1CCC1	–	–	30	–	–
CCOc1ccc2nc(-n3nc(C)c4c3NC(=O)CC4c3cc(C)sc3C)sc2c1 (centres undefined)	–	–	–	36	–
Cc1ccc(C)c(C(=O)CSc2nnc(C)n2Cc2ccccc2)c1	–	–	–	–	–
Cc1cc(C)n(-c2cc(-c3ccccc3)nc3nc(C)nn23)n1	–	–	–	–	–
